About 79,000 compounds went through this panel and 15% of them were active in at least one assay; those are over-represented in the sample as a whole. A number with no mark means an inactive call. The source made the active and inactive calls. Cut-off read from the data, not from the text of the source: active = growth inhibition above about 70%; inactive = the rest.
Experiment: NCI Yeast Anticancer Drug Screen. Data for the rad18 strain (AID 177)
Details: S. cerevisiae rad18 mutant growth inhibition, stronger effect = higher value
Procedure: Growth inhibition of yeast strains with defined genetic alterations is measured as a screen for potential anti-cancer activity. Selected strains with alterations in DNA damage repair or cell cycle control were exposed to compounds and growth inhibition was measured relative to vehicle treated controls. The strain used in this assay is rad18

Row | SMILES | growth inhibition (at 1.2 µM) | growth inhibition (at 3.7 µM) | growth inhibition (at 11.0 µM) | growth inhibition (at 33.0 µM) | growth inhibition (at 100.0 µM)
1 | Cc1ccc(S(=O)(=O)NNC(=S)Nc2cccc3ccccc23)cc1 | -1% | -1% | 2% | -4% | 12%
2 | COc1ccc(-c2cn(-c3ccc(I)cc3)c3ncnc(N)c23)cc1 | -5% | -9% | -10% | -4% | 0%
3 | CSc1nc(=S)[nH]c2c1c(C)nn2-c1ccccc1 | 10% | -10% | 4% | -5% | 36%
4 | CC(C)OC(=O)Oc1ccccc1OC(=O)OC(C)C | -3% | 1% | 0% | -3% | 0%
5 | [O-][n+]1c2ccc(O)cc2nc2ccc(Br)cc21 | 5% | 21% | 57% | 90% (active) | 90% (active)
6 | N#CC(C(=O)Nc1ccccc1)C1=C(Cl)C(=O)c2ccccc2C1=O (stereo not given) | -15% | -8% | 90% (active) | 98% (active) | 97% (active)
7 | CCS(=O)(=O)c1ccc(/C=C/C=N/NC(=S)NCC(C)C)cc1 | 6% | 2% | -1% | 5% | 9%
8 | O=C(OCC=C1CCCC1)c1cc([N+](=O)[O-])cc([N+](=O)[O-])c1 | -2% | 2% | 21% | 95% (active) | 98% (active)
